The list is not random: actives were taken first. Their share in the collection is about 19%.
uPA surface inh: inhibitors of cell surface uPA generation; cell surface uPA generation assay, qHTS; Potency, µM (series often up to 38.3 µM), inactives show top-dose activity change, negative = inhibition, usual class: inhibitors; 330,000 compounds, 0.31% hits; AID 540303; active = well fitted inhibition curve with a large enough effect; inconclusive = small, poorly fitted or top-dose-only effect; inactive = no such curve, though single readings can be large or run the other way; tested in mouse RAW 264.7 cells; note: potency is the fitted concentration of half-maximal effect; nearly all actives have a fitted effect of over 55% in size
HT1080-NT tox: kills 2HG-producing HT-1080-NT fibrosarcoma cells; HT-1080-NT fibrosarcoma viability, CellTiter-Glo ATP luminescence, 48 h; 360,000 compounds, 1.6% hits; Potency, µM (highest dose often 46.1 µM), for inactives: at the top dose activity, negative = less viability, actives largely listed as cytotoxic;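 note: NT is the 2HG producing partner of a matched IDH1 knockdown line; potency is the fitted concentration of half-maximal effect; 0% = DMSO-treated cells and -100% = media-only wells without cells; nearly all actives have a fitted effect of over 55% in size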
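Toxicity toward the 2HG-producing NT line was scored as %Activity, normalised to DMSO and no-cell wells, from CellTiter-Glo luminescence after 48 hours' treatment.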
IL1B secr inh: blocks inflammasome-driven IL-1 beta release; THP-1 LPS/ATP IL-1B secretion, AlphaLISA, 16 h; stronger effect = lower value; activity change, % at 57.5 µM; 360,000 compounds, 4.7% hits; in the data active = activity change below about -50%; inconclusive = mostly about -30% to -49%
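Secreted IL-1B measured by AlphaLISA bead assay after 16 h compound exposure of THP-1 cells; compounds (final up to 57.5 uM) added 1 h before LPS (250 ng/mL) and ATP (1.25 mM) stimulation; lower signal means less secretion.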
TDP1 cell noCPT: qHTS for Inhibitors of human tyrosyl-DNA phosphodiesterase 1 (TDP1): qHTS in cells in absence of CPT; DT40 Tdp1-/- hTDP1 cells, no CPT, ATP luminescence, 48 h; Potency, µM (doses to about 46.2 µM), for the others: at the top dose activity change, negative = growth inhibition, most hits filed as inhibitors; 420,000 compounds, 15% hits; AID 686978, 2013; note: potency is the fitted concentration of half-maximal effect; nearly all actives have a fitted effect of over 55% in size
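Growth of hTDP1-complemented DT40 Tdp1-knockout cells is measured by ATP luminescence after at least 48 hr compound exposure at 37 °C, with DMSO substituting for the 20 nM CPT used in the parallel screen.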
HT1080 IDH1KD tx: HT-1080 IDH1 knockdown cell toxicity (counter line); HT-1080 IDH1 knockdown viability, ATP luminescence, 48 h; Potency, µM (doses to about 46.1 µM), for the others: top-dose activity, negative = toxicity, actives largely listed as cytotoxic; 360,000 compounds, 2% hits; AID 686971;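 note: potency is the fitted concentration of half-maximal effect; 0% = DMSO wells and -100% = cell-free medium wells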
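Knockdown cells (IDH1KD HT-1080) received compounds 2 h after plating at 750 cells/well and were kept 48 h at 37 °C in 5% FBS RPMI. A CellTiter-Glo luminescence read gave % activity for curve fitting.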
DT40 TDP1 CPT: growth inhibition of DT40 Tdp1-/-;hTDP1 cells with camptothecin (screen for TDP1 inhibitors); AID 686979; Potency, µM (doses to about 46.2 µM), for the others: top-dose activity change, negative = growth inhibition, most hits filed as inhibitors; chicken DT40 Tdp1-/-;hTDP1 cells + 20 nM CPT, ATP luminescence, 48 h; 420,000 compounds, 12% hits; note: potency is the fitted concentration of half-maximal effect; nearly all actives have a fitted effect of over 55% in size
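Chicken DT40 Tdp1-/- cells complemented with human TDP1, 400 cells/well, exposed to compounds plus 20 nM camptothecin for at least 48 h at 37 C; viability read as ATP content by CellTiter-Glo luminescence.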
Numbers without * were called inactive; i = inactive; ? = inconclusive; · = no result given; ! = not confirmed by another sample; [ ] = remark or other dose. Unless noted, calls come from the whole dose curve; as a rule, active = well fitted curve in the direction sought with a large enough effect; inconclusive = small, poorly fitted or top-dose-only effect, or another doubt; inactive = no such curve, though single readings can be large; an effect the other way counts as inactive or inconclusive. Unless noted, % is set by controls: 0 for no effect and ±100 for the full control effect.

SMILES	uPA surface inh	HT1080-NT tox	IL1B secr inh	TDP1 cell noCPT	HT1080 IDH1KD tx	DT40 TDP1 CPT
COc1ccc(CCNC(=O)COc2ccc(N(C)S(=O)(=O)c3ccc(C)cc3)cc2)cc1OC	2%	-9%	?	16µM*	-20%	?
O=C(CCNC(=O)c1ccccc1Cl)NCCC1=CCCCC1	-3%	-1%	-11	-7%	-2%	7%
Cc1ccc(NC(=O)C2CCCN(c3nnc(-n4c(C)ccc4C)s3)C2)c(C)c1 (stereo not drawn)	·	·	·	16µM*	·	?
O=C(c1ccccc1)N1CCC(=O)N(C(CO)Cc2ccccc2)CC1 (stereo not drawn)	5%	-4%	-8	-9%	-3%	-8%
Cc1cc2nc(-c3cccc(NC(=O)c4cccc5ccccc45)c3)oc2cc1C	·	·	·	-16%	·	-17%
CC(=O)c1c(C)[nH]c(C(=O)OCC(=O)NC(C)c2ccccc2)c1C (stereo not drawn)	·	-6%	-9	?	-7%	-5%
CC1=NN(c2ccccc2)C(=O)/C1=C\c1cc(C)n(-c2ccccc2)c1C	7%	10%	i	23µM*	6%	?
Cc1ccc(-c2nn(-c3cccc(F)c3)cc2CN(Cc2nccn2C)C(C)C)o1	2%	-20%	-96*	?	?	?
Cc1nn2c(=O)cc(COC(=O)c3cccc(NC(=O)COc4ccc(C)c(C)c4)c3)nc2s1	·	·	·	-6%	·	17%
C=CCN=C1N[C@@H](c2cccc(C(F)(F)F)c2)C(C(=O)OC)=C(C)N1CC	7%	-10%	-25	?	-10%	?
CC1(C(=O)NCc2ccc(F)c(F)c2)Cc2c(-c3cccc(C(N)=O)c3)ccnc2O1 (stereo not drawn)	·	26µM*	25	?	10µM*	?
O=C(Cn1cc(SCc2ccccc2F)c2ccccc21)N1CCCCCC1	·	·	·	?	·	23µM*
Cc1ccc(C(=O)CC(=O)COc2ccc(Cl)cc2C)cc1	4%	?	9	5.8µM*	?	4.1µM*
Cn1c(=O)c2c([nH]c(=O)n2Cc2ccc(Cl)cc2Cl)n(C)c1=O	·	·	·	8%	·	2%
O=C(Cc1csc2nc(-c3ccc(F)cc3)cn12)NCc1ccccc1	·	·	·	?	·	16µM*
CCCCCCC(=O)NNC(=O)c1c(O)c2ccccc2n(CCC)c1=O	2%	8%	27	?	12%	?
Cc1ccc(-c2nc3cnccn3c2Nc2c(C)cccc2C)o1	?	-17%	13	10µM*	-14%	5.8µM*
COc1ccccc1CNCCCCCCNCCCCCCCCNCCCCCCNCc1ccccc1OC	·	·	·	6.5µM*	·	13µM*
O=Cc1ccc(OCCCOc2cccc3cccnc23)cc1	4%	-6%	-16	?	0%	-10%
Cc1cc(=O)[nH]c(N/N=C/c2ccccc2Cl)n1	-6%	10%	-14	?	0%	-21%
CCCNC(=O)c1ccc(N2CCC3(CC2)CC(c2ccccc2)=NO3)c(NC(=O)c2ccccc2)c1	12%	-1%	-15	15µM*	-2%	5.8µM*
Cn1c(=O)n(CC(=O)O)c(=O)c2c1nc1n2CCCN1c1ccc(Cl)cc1	·	·	·	2%	·	-10%
N#Cc1sc2nc(C3CC3)cc(-c3ccc(Cl)cc3)c2c1N	0%	-22%	23	?	-24%	16µM*
CCS(=O)(=O)N1Cc2ccccc2CC1C(=O)Nc1nc(C)cs1 (stereo not drawn)	2%	16%	-4	?	9%	-1%
CCc1nn2c(-c3ccccc3OC)ccnc2c1-c1ccccc1	·	·	·	21µM*	·	?
SMILES	uPA surface inh	HT1080-NT tox	IL1B secr inh	TDP1 cell noCPT	HT1080 IDH1KD tx	DT40 TDP1 CPT
COc1ccc(-c2csc(C3=C(O)CN(CCCN4CCCC4=O)C3=N)n2)cc1OC	-6%	-7%	-3	0%	-4%	16%
CCOC(=O)C1CCCN(C(=O)c2cc(=O)c3ccccc3o2)C1 (stereo not drawn)	1%	5%	20	0%	5%	0%
COc1ccc(NS(=O)(=O)c2ccc(Cl)c(NC(=O)c3cccnc3Cl)c2)cc1	1%	-17%	14	16µM*	-6%	?
Cn1c(-c2ccccc2)c(/C=N/NC(=O)c2cccnc2)c2ccccc21	-12%	-6%	-28	23µM*	?	-19%
CN(C)C(=O)N1CCC(C(=O)NCc2cccs2)CC1	11%	4%	8	5%	-2%	-12%
Nc1nn2c(-c3ccccc3)cc(=O)[nH]c2c1N=Nc1ccc(O)cc1	-4%	-3%	0	?	?	?
N#CC1=C(N)Oc2n[nH]c(-c3cccs3)c2C1c1ccsc1 (stereo not drawn)	10%	2%	19	-12%	5%	-21%
O=C(Nc1ncccn1)c1ccc([N+](=O)[O-])o1	-13%	?	-90*	?	?	?
O=C1[C@H](Cc2ccccc2)NCCCC[C@H](c2ccc(Cl)cc2)N1Cc1ccccc1	-17%	?	-14	16µM*!	?	?
CC(C)Oc1cccc(-c2cc(C(=O)NC(=S)N(C)c3ccccc3C(=O)O)c3ccccc3n2)c1	-11%	-14%	17	-25%	-17%	-28%
O=S1(=O)CCOC[C@H](Cc2ccccc2)N1Cc1cccc(F)c1	-6%	5%	-15	?	15%	0%
CCOC(CCNC(=O)c1cc(-c2cccs2)nc2ccccc12)OCC	2%	-3%	0	?	-5%	21µM*
Cc1c(C(=O)OCCOc2ccccc2)[nH]c2c1C(=O)CCC2	-3%	-17%	?	23µM*	-19%	15µM*
CCOC(=O)c1cccc(NC(=O)CCc2c(C)nn(-c3ccc(N4CCCC4)nn3)c2C)c1	·	·	·	21µM*	·	?
CC1=C(C(=O)Nc2ccccc2C(F)(F)F)C(c2ccc(C)s2)NC(=S)N1 (stereo not drawn)	4%	-8%	-30	?	-6%	4%
CC(=O)CSc1nnc(-c2ccco2)n1-c1ccccc1	?	-1%	15	-27%	-6%	4%
